The source of these data is PubChem BioAssay AID489012 (National Center for Advancing Translational Sciences (NCATS), 2010).

Each structure is given as a SMILES string. Records with an inconclusive call do not appear. Values without a mark were called inactive. Activity calls are given as the source filed them. Calls follow the shape of the dose curve; as a rule, active = well fitted activation curve with a large enough effect; inconclusive = small, poorly fitted or top-dose-only effect; inactive = no such curve, though single readings can be large or run the other way.
Potency is read from the fitted curve at half-maximal effect.

The target in the assay is Relaxin receptor 1 (Homo sapiens) (UniProt Q9HBX9). As to the kind of experiment: qHTS Assay for Agonists of the Relaxin Receptor RXFP1: RXFP1 Hit Validation. Also: nearly all actives have a fitted effect of over 65% in size.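 As to activation: cAMP rise lowers the TR-FRET signal in lysed cells with PDE4 inhibitor present; 0% = buffer-only basal and 100% = 29 nM porcine relaxin.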 As to conditions: HEK293T-RXFP1 cAMP TR-FRET, 30 min; series mostly up to 115 µM; activation: at the top concentration. On the technique in general: qHTS replaces the single test concentration by a dilution series.
Relaxin receptor 1 (Homo sapiens), sequence (Q9HBX9 whole entry, looked up): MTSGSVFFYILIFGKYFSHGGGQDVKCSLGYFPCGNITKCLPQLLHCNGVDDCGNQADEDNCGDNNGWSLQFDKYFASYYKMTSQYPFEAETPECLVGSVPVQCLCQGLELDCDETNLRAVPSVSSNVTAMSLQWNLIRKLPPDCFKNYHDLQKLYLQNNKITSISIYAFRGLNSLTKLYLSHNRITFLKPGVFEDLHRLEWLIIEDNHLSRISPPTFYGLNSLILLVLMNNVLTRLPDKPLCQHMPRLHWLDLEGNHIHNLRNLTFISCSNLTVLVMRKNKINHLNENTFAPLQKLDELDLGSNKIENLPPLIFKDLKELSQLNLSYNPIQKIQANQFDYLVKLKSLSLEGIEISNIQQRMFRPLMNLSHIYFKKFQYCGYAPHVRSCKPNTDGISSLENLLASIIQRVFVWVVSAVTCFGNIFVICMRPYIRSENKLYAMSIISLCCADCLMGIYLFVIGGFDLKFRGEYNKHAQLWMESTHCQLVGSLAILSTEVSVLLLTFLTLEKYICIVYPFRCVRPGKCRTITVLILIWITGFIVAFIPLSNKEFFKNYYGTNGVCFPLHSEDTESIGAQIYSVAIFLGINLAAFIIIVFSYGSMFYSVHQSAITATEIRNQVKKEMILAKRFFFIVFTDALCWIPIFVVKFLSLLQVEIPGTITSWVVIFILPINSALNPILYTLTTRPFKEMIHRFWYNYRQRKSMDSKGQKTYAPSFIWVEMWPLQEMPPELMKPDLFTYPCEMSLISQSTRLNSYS
With `Cc1cc(NC(=O)c2ccccc2F)nc2c1c(=O)oc1ccccc12`, the Potency was 17.3 µM (active).
With `Nc1c(Cl)cc(-c2[nH]c3cc(C(=O)NCCO)ccc3c(=O)c2O)cc1Cl`, the Potency is 34.6 µM (active).
With `O=[N+]([O-])c1cc2c(c(CSc3nnc4ccccn34)c1)OCOC2`, the Potency is 30.9 µM (active).
With `Cc1ccc(Cl)cc1NC(=O)CCCN1C(=O)c2cccnc2C1=O`, the “activation” value was 22.7%.
Same read-out and setting: the same measure for `CC(=O)Nc1c2c3c(cccc3n(C)c1=O)C(=O)c1ccccc1-2`: 24.1% [at 45 µM].
On to `CCc1cc2cc3c(cc2nc1SCC(=O)Nc1nccs1)OCO3`, for which the Potency was 17.3 µM (active).
Turning to `CCn1c(=O)c2cc(C(=O)Nc3cccc(C(C)=O)c3)sc2c2ccccc21`, the “activation” value was 7.81%.
In the case of `S=c1nc[nH]c2c1[nH]c1ccccc12`, the Potency was 6.9 µM (active).
As for `Nc1nnc(CC(=O)N/N=C/c2ccc(-c3ccc(Cl)cc3Cl)o2)s1`, the “activation” value is 6.59%.
Turning to `COC(=O)c1c(N2C(=O)CC(Sc3ncccc3C(=O)O)C2=O)sc(C)c1C` (configuration not stated), the “activation” value was -8.76%.
On to `COc1ccc(/C=C2/SC(=O)N(CC(=O)Nc3cc(C)on3)C2=O)cc1OC`, for which the “activation” value was -68%.
The same measure, in the same setting: the value for `CN1CCN(C(=O)CCc2nnc3ccc(N4CCC5(CC4)OCCO5)nn23)CC1` was 19%.
In the case of `CC1(C)Cc2c(sc3c2c2ncnn2c2nnc(SCC(=O)NCc4ccco4)n32)CO1`, the Potency was 6.16 µM (active).
Still for that read-out and setting: the value for `O=S(=O)(c1cccc(-c2cn3cccnc3n2)c1)N1CCOCC1` was 27.5 µM (active).
With `Cc1ccc(CN(C)C(=O)c2ccc3c(c2)NC(=O)CS3)o1`, the “activation” value is -29.9%.
On the same count and under the same terms, the same measure for `COc1ccc(CNC(=O)CN2C(=O)NC(C)(c3cccc(Br)c3)C2=O)cc1` (configuration not stated): -2.25%; for `COc1ccccc1NC(=O)c1sc2nc3n(c(=O)c2c1C)CCC3`: 7.23% [at 45 µM].
